Laboratory results: the supplement of paper PMC11732987, “Enantioselective OTUD7B fragment discovery through chemoproteomics screening and high-throughput optimisation” (Communications Chemistry, 2025)

Columns and labels:
Test in all cases: log2 ratio of Biotin-Ahx-Ub-VS probe labelling (fragment/DMSO); higher = less target engagement (more negative = stronger competition), active = hit call of the paper (q ≤ 0.05, log2 ratio ≤ -1)
Settings in all cases: compound concentration: 200 uM; treatment time: 3 h
USP34 = USP34 (UniProt Q70CQ2)
Procedure, shortened: (§1)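 HEK293T lysate, 495 µg per sample in Tris/CHAPS/IGEPAL buffer with protease inhibitors, was treated in triplicate with fragment at 200 µM or vehicle for 3 h and then with Biotin-Ahx-Ub-VS at 0.5 µM final for 1 h. Labelled DUBs were NeutrAvidin-enriched, digested with LysC and trypsin, and run by diaPASEF LC-MS/MS. Spectronaut label-free quantities were global-median-normalised, and values are average log2 fragment/vehicle ratios by unpaired t-test on proteins with ≥2 unique peptides.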

USP36 = molecular target: T1, USP36 (UniProt Q9P275)
T1 sequence (whole entry): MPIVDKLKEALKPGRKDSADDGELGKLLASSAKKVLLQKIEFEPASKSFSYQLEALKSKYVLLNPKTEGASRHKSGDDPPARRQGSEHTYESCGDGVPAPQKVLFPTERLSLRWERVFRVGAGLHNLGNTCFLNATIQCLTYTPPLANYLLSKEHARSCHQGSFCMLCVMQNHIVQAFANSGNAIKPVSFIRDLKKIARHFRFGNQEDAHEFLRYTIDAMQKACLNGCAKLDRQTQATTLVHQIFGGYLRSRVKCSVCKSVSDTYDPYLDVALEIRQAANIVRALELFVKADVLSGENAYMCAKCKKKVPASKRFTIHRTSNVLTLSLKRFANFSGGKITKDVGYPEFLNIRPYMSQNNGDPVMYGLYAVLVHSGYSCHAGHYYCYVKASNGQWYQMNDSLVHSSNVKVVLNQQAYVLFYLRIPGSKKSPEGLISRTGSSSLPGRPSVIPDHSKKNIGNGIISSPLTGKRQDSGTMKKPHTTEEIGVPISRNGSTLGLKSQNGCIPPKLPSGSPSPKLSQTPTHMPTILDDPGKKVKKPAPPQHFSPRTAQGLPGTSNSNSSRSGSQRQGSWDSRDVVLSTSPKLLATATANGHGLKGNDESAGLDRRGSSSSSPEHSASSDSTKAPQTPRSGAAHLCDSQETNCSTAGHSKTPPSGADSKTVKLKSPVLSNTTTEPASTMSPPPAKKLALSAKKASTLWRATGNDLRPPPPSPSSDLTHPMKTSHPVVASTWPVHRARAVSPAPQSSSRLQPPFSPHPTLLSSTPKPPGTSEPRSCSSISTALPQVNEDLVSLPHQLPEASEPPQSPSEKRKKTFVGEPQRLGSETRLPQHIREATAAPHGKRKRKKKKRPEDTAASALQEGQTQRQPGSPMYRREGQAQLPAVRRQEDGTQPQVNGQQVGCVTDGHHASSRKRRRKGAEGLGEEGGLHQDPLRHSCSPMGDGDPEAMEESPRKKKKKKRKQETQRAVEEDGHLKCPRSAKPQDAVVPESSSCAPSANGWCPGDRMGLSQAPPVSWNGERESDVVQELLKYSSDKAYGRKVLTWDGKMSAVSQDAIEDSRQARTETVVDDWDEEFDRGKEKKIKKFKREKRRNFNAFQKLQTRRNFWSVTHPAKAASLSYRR
Procedure, shortened: as §1

USP38 = molecular target: T2, USP38 (UniProt Q8NB14)
T2 sequence (whole entry): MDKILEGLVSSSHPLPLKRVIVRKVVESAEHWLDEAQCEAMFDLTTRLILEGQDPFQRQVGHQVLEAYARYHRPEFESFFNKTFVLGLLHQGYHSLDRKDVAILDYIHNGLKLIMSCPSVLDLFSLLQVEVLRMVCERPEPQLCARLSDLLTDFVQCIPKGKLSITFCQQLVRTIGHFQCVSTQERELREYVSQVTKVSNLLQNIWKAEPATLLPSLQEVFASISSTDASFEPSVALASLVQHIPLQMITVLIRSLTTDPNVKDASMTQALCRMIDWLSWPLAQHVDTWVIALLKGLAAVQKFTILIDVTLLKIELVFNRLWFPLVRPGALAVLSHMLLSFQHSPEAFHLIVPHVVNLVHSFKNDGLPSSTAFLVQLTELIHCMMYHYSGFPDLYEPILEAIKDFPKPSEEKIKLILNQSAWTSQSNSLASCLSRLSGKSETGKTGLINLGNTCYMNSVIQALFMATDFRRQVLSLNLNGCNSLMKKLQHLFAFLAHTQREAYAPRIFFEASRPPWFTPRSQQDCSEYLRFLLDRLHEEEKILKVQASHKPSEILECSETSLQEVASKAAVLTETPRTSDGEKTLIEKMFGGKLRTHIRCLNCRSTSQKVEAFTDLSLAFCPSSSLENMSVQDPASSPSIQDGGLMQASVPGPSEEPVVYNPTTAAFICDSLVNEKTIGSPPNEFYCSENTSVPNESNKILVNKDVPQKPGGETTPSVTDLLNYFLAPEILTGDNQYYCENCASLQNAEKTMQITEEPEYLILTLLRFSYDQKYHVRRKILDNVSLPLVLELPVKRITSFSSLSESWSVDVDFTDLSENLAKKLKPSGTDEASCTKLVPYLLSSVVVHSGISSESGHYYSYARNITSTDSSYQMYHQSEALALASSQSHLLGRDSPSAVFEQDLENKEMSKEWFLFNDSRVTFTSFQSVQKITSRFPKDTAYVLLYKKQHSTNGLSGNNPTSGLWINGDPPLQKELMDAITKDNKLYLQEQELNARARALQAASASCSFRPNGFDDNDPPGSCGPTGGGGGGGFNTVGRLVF
Procedure, shortened: as §1

USP39 = molecular target: T3, USP39 (UniProt Q53GS9)
T3 sequence (whole entry): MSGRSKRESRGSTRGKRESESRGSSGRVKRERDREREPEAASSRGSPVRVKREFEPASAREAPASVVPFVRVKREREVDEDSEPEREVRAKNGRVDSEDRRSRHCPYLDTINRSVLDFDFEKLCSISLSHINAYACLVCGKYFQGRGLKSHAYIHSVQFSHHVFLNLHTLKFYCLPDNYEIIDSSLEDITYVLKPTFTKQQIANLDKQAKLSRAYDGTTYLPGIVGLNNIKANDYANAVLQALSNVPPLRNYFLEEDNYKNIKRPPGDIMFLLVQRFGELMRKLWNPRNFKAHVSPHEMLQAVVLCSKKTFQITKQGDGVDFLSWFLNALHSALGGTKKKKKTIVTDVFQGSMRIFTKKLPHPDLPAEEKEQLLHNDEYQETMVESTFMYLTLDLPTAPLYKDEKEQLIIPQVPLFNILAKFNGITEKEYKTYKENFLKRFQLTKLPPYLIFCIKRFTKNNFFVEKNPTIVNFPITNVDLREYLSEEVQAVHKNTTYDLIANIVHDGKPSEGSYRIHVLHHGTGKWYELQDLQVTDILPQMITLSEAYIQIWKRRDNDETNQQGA
Procedure, shortened: as §1

USP4 = molecular target: T4, USP4 (UniProt Q13107)
T4 sequence (whole entry): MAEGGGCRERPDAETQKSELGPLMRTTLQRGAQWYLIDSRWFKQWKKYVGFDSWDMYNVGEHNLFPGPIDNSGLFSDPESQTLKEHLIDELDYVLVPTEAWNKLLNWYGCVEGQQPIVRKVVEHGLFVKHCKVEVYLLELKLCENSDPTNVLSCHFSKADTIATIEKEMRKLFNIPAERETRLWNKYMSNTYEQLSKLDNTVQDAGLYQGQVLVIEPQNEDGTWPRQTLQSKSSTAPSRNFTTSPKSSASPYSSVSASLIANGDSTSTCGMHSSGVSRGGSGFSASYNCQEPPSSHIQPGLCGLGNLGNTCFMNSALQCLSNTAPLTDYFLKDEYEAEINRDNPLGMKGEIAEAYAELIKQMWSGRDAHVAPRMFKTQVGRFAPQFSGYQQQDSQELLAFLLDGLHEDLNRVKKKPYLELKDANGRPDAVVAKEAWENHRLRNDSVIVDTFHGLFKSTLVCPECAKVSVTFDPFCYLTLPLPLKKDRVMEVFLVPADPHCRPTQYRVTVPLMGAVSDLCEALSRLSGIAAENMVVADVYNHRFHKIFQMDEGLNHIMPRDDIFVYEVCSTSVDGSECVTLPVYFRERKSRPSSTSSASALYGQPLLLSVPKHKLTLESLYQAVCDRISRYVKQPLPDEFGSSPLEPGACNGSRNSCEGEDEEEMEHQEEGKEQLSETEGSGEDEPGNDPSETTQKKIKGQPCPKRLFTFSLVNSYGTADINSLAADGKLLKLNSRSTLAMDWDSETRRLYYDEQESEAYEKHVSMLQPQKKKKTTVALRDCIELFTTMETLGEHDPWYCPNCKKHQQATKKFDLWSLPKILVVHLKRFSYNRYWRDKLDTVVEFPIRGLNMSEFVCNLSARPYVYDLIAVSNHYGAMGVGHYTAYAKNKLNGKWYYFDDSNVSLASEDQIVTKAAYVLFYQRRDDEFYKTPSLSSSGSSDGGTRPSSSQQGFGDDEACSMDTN
Procedure, shortened: as §1

Measured: log2 ratio of Biotin-Ahx-Ub-VS probe labelling

USP34, sequence (Q70CQ2 whole entry, the tested form may be a part): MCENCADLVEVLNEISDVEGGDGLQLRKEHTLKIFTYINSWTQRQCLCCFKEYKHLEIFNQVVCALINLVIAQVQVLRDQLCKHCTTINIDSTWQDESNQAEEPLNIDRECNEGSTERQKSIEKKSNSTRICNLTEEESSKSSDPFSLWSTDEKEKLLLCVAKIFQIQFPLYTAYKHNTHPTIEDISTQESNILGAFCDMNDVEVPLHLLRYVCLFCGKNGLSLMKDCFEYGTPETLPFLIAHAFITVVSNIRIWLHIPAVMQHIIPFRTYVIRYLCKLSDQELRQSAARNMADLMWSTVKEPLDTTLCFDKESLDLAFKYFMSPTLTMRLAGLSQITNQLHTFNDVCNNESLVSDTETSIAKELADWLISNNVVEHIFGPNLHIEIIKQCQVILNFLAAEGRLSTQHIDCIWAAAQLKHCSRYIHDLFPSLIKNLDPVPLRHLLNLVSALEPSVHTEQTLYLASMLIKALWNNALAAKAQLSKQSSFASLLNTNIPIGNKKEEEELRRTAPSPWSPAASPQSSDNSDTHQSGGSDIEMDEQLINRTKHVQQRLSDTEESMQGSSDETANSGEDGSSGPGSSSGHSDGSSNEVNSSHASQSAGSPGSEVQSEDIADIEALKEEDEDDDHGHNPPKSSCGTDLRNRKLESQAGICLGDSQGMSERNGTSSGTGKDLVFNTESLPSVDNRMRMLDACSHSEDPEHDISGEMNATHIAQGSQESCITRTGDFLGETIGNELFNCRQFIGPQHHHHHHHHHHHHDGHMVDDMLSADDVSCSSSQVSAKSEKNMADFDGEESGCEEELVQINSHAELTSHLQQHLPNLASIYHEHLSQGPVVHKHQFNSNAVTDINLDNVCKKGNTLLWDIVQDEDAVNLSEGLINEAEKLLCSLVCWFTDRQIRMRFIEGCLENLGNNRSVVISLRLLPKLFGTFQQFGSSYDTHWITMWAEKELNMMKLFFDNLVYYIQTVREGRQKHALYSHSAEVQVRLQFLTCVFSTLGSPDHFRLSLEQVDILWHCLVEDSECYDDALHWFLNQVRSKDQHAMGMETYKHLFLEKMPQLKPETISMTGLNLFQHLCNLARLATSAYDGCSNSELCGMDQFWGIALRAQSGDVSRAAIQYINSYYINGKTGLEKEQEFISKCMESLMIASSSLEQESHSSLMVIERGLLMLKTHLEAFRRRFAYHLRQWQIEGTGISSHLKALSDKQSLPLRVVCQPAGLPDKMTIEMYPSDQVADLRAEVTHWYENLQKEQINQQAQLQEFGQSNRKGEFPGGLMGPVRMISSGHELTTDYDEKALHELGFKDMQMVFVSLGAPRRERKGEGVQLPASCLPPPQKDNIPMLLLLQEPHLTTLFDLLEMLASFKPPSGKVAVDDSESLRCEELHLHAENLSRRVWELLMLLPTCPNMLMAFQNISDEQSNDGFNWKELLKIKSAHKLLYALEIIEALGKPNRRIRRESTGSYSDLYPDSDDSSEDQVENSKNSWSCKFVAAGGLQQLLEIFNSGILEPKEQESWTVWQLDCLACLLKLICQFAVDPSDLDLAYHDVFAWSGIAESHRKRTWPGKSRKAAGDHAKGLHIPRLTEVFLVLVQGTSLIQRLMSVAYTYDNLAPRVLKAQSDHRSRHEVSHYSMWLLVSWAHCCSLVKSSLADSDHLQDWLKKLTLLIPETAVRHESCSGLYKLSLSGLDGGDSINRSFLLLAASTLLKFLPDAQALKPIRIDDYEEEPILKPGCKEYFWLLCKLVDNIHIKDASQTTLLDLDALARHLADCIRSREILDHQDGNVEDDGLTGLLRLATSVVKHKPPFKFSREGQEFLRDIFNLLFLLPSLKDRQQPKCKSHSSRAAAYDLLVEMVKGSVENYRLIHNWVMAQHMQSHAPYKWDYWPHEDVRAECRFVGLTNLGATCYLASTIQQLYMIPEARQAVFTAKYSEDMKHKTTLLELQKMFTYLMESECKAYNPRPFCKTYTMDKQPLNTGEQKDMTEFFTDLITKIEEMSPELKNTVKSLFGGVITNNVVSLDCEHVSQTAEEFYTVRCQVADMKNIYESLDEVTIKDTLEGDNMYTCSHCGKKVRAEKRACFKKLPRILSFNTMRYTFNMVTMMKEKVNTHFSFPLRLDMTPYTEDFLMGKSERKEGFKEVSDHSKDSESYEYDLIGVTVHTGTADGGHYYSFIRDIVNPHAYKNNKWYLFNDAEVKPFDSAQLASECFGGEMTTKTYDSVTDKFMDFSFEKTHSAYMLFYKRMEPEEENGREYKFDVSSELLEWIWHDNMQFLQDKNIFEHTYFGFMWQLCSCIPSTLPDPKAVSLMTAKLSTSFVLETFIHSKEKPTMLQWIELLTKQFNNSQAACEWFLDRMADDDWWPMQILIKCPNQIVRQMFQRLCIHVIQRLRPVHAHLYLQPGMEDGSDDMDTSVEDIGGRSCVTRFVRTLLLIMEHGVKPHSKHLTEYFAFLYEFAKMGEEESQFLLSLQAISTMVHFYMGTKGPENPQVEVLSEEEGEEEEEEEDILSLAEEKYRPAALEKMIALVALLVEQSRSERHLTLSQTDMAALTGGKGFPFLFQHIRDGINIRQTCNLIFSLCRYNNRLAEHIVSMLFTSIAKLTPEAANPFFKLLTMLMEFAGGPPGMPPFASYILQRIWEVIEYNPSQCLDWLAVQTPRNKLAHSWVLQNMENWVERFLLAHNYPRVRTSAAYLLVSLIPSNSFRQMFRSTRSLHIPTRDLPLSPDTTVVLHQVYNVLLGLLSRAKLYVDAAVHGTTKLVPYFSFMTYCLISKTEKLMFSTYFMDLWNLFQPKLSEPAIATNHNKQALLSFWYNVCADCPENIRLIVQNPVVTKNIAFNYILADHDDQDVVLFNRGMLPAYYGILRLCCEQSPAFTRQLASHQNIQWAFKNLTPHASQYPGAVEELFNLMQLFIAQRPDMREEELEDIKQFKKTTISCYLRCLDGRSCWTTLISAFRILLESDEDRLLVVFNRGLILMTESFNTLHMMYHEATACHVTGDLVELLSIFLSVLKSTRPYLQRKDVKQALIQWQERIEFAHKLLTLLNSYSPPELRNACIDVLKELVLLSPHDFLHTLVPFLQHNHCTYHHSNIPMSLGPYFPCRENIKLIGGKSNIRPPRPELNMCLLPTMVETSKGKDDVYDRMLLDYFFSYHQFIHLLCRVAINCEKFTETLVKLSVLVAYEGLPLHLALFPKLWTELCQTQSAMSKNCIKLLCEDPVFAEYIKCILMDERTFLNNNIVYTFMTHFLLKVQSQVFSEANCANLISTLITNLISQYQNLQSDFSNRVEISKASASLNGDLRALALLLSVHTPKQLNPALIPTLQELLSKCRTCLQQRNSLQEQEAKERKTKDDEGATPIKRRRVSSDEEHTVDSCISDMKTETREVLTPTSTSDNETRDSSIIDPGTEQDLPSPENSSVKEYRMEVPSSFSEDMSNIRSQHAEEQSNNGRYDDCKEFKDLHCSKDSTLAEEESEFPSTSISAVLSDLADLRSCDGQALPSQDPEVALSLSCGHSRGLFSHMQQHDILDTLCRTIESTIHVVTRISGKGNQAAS

O=C(CCl)N1CCCCC12CCOCC2
inactive: USP34 -0.284 | USP36 -0.239 | USP38 -0.4 | USP39 -0.243 | USP4 -0.266
